Each structure is given as a SMILES string. Inconclusive results are not listed. A number with no mark means an inactive call. The source made the active and inactive calls. Calls come from the whole dose curve; as a rule, active = well fitted inhibition curve with a large enough effect; inconclusive = small, poorly fitted or top-dose-only effect; inactive = no such curve, though single readings can be large or run the other way.

The test is described as follows: qHTS Assay for Lipid Storage Modulators: COS7 Assay against Probe and Analogs. The following applies: COS7 lipid droplet area, BODIPY imaging, 18 h. An excerpt: Storing lipids as a reservoir for energy or the anabolism of elementary metabolites is a common feature of probably all cells and is conserved from bacteria to humans. The universal cellular lipid storage organelle is the so-called lipid storage droplet (LD). Although ubiquitous, LDs share a simple structure composed of a hydrophobic core that harbors the storage lipids, which is shielded by a droplet-specific phospholipid monolayer to which proteins are attached. The current model of LD biogenesis involves an incorporation of the lipid core into the membrane leaflets of the endoplasmic reticulum (ER) followed by a subsequent budding-like maturation of a LD, which ultimately pinches off. Once released, LD volume can increase by localized lipogenesis or fusion of existing droplets. Storage lipids are re-mobilized enzymatically by lipase activity. Lipase regulation in the adipocyte is heavily studied and involves multiple components including catecholamine signaling, the LD-associated proteins Perilipin and comparative gene identification-58 (CGI-58) and at least two lipases named hormone sensitive lipase (HSL) and adipocyte triglyceride lipase (ATGL). LD regulation outside of the adipocyte is poorly understood and only few components are known. However, there is an urgent need to learn more about ectopic fat depots as mislocalized storage of lipids, for example in the liver or muscle, is an eminent health problem associated with insulin resistance or the metabolic syndrome. We developed a laser-scanning cytometer assay to enable 1,536-well screening and combined the results of the small molecules screen with an RNAi database based on lipid storage. In this assay we tested analogs of the probe against a mammalian cell line (COS7), to see if these small molecules could disrupt lipid storage. NIH Molecular Libraries Probe Production Centers Network [MLPCN] NIH Chemical Genomics Center [NCGC] MLPCN Grant: MH085686 Assay Submitter (PI): Mathias Beller, Max-Planck-Institut fur Biophysikalische Chemie
COS7 cells were obtained from ATCC (CRL-1651), 5500 cells/well were dispensed into Corning 96 well imaging plate (catalog # 3340), and cultured in 100 uL of 1:1 DMEM medium (PAA) contain 10% fetal bovine serum (FBS) for 24 hours at 37 degrees C, 95% humidity, and 5% CO2. The medium was exchanged for compound treatment. Compound treatment occurred in 150 microL serum reduced medium (5% FBS) and 0.2% DMSO in presence of 400 microM oleic acid for 17-18 h. Cells were then fixed (3.7 % formaldehyde in PBS, 5 min), permeabilized (0.1% Triton X100, 5 min) and washed three times with PBS. Lipid droplets (1:2000 BODIPY 493/503) and nuclei (1:1000 Hoechst 33342) were stained for 1h. Imaging was performed in a Zeiss Axiovert automatic microscope. Number of lipid droplet accumulated in […] cells were analyzed using visual examination of the microscopic images and additional quantification by image segmentation using Cell Profiler.
In general terms: Quantitative high-throughput screening tests each substance at several concentrations.
Turning to `CCOc1ccc(CCNC(=O)c2cc3ccncc3n2Cc2cccc(C)n2)cc1OCC`, the max response is -22.2%.
For `CCOc1ccc(CCNC(=O)c2cc3ccccc3n2Cc2cccc(C)n2)cc1OCC`, the Potency was 0.59 µM (active).
For the molecule `CCOc1ccc(CCNC(=O)c2cc3cnccc3n2Cc2cccc(C)c2)cc1OCC`, the max response was -13.8%.
Same read-out and setting: for `CCOc1ccc(CCNC(=O)c2cc3cccnc3n2Cc2cccc(C)c2)cc1OCC` the value was 0%.
Same read-out and setting: for `CCOc1ccc(CCNC(=O)c2cc3ncccc3n2Cc2cccc(C)n2)cc1OCC` the value was -5.54%; for `CCOc1ccc(CCNC(=O)c2cc3ccncc3n2Cc2cccc(C)c2)cc1OCC`, -1.73%.
Regarding `CCOC(=O)C1CCN(C(=O)C2(NC(=O)Nc3ccccc3Cl)CCCC2)CC1`, the Potency was 5.87 µM (active).
On the same count and under the same terms, for `CCOc1ccc(CCNC(=O)c2cc3ccccc3n2Cc2ccccn2)cc1OCC` the value was 1.66 µM (active).
`CCOc1ccc(CCNC(=O)c2cc3ncccc3n2Cc2cccc(C)c2)cc1OCC`: the max response is 6.92%.
Take `CCOc1ccc(CCNC(=O)c2cc3ccccc3n2CCN2CCOCC2)cc1OCC`: the Potency is 5.26 µM (active).
For the molecule `CCOc1ccc(CCNC(=O)c2cc3ccccc3n2Cc2cccc(C)c2)cc1OCC`, the Potency was 0.264 µM (active).
Take `CCOc1ccc(CCNC(=O)c2cc3cnccc3n2Cc2cccc(C)n2)cc1OCC`: the max response is -1.53%.
With `CCOc1ccc(CCNC(=O)c2ccc(C(=O)c3ccccc3)cc2)cc1OCC`, the max response was -5.7%.
For `CCOc1ccc(CCNC(=O)c2cc3sccc3n2Cc2ccc(F)cc2F)cc1OCC`, the Potency is 1.18 µM (active).
For the molecule `CCOc1ccc(CCNC(=O)c2ccccc2)cc1OCC`, the max response was -7.94%.

(Values after PubChem BioAssay AID652283 (National Center for Advancing Translational Sciences (NCATS), 2013).)
